Test results as given in the supplement of paper PMC6555819.

Key:
Test in all cases: PBM binding z-score (relative to random genomic background probes); higher = stronger binding; sequences stand for … in GC…GCGATTGACAGCGTAGAATGAAGG
[1] = test system: RARb homodimer (NR concentration 270 nM)
Procedure, shortened: (§1)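 Scanned fluorescence from custom Agilent 4×180K protein-binding microarrays was regression-normalized. Binding z-scores use random background probes as reference. Ligand-free nuclear receptor dimers were incubated on the arrays for 1 h and detected with antibodies against each partner (one per run).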

[2] = test system: RARg:RXRa (NR concentration 270 nM, RXRa partner concentration 90 nM)
Procedure, shortened: as §1

[3] = test system: RARg homodimer (NR concentration 270 nM)
Procedure, shortened: as §1

[4] = test system: RXRa DBDmut IVT, anti-RXR (DBD mutation: RXRa K156A/R161A, NR concentration 90 nM)
Procedure, shortened: as §1

[5] = test system: RXRa homodimer (NR concentration 180 nM)
Procedure, shortened: as §1

[6] = test system: THRa:RXRa (NR concentration 90 nM, RXRa partner concentration 90 nM)
Procedure, shortened: as §1

[7] = test system: THRa homodimer (NR concentration 90 nM)
Procedure, shortened: as §1

[8] = test system: VDR homodimer (NR concentration 270 nM)
Procedure, shortened: as §1

Row | Sequence | PBM binding z-score [1] | PBM binding z-score [2] | PBM binding z-score [3] | PBM binding z-score [4] | PBM binding z-score [5] | PBM binding z-score [6] | PBM binding z-score [7] | PBM binding z-score [8]
1 | CCTGCTACGTCATGGTCAGCTAATCTACAGTATG | -0.0724 | 0.00255 | -0.0549 | 0.43 | -0.184 | -0.381 | -0.695 | -0.512
2 | CAGACTGGGGCAGAAAGGTTACCATACCATCCGG | 2.4 | 2.09 | 1.85 | -0.43 | 1.98 | 1.29 | -0.421 | 0.0589
3 | TCTAGCAGGCCAGAAGGTCACTCAAGAGGTACGG | 3.87 | 3.95 | 3.46 | 0.459 | 3.15 | 2.28 | 0.225 | 1
4 | CCTACTGGGCCAAGGTCATTGAACAGTCAAAGCA | 3.4 | 3.82 | 3.72 | 0.677 | 3.68 | 3.5 | 2.14 | 2.77
5 | GCGACTGTGGCAAAGCAGGTTACCATAAGGTTGG | 0.168 | -0.101 | -0.193 | -0.432 | 0.102 | 1.22 | -0.306 | -1.03
6 | CCTACTGGGCCAAGGACATTGATCAGTCAAAGCA | 0.324 | 0.0324 | 0.267 | -0.538 | -0.348 | 1.29 | 0.695 | 0.333
7 | GCTATTAGTTGAAAGGGAAACCGAATGATTCTCG | -0.448 | -0.0918 | 0.0889 | 0.797 | -0.215 | -0.127 | -0.399 | 0.461
8 | CAAACTAGGTAACCGGAAGGTCAAAGTCCGCATG | 4.17 | 4.35 | 3.57 | 0.531 | 3.79 | 3.26 | 1.44 | 2.22
9 | GGAACGAGGGCAACGTTGATAGCATCTGTCGACG | 0.961 | 1.37 | 1.79 | 1.56 | 0.986 | 0.981 | -0.186 | -0.00307
10 | TCTAGCACGCCAGAGGGTCACTCAAGAGGTACGG | 2.3 | 2.29 | 1.68 | 0.0776 | 2.41 | 1.48 | -0.414 | 0.501
11 | GATACAGGGTCAGCTAGAGCCCAGAGTATGGAAA | 2.3 | 4.4 | 4.33 | 1.25 | 4.08 | 2.43 | 0.0746 | 0.264
12 | TTACCAAGGTGAAGGTCGCTGATCCCTCTGTAGA | 2.03 | 1.72 | 1.7 | -0.269 | 1.85 | 2.41 | 0.612 | -0.248
13 | GCGACTGGGCCAAAGCAGGTTACCATAAGGTTGG | 0.333 | -0.0916 | -0.132 | -0.818 | -0.0243 | 1.82 | -0.598 | -0.503
14 | GCTAGCAGGCCATTTGGGTCACTCAATGACGGGC | 2 | 1.11 | 1.55 | 0.0537 | 0.821 | 1.94 | 0.534 | 0.524
15 | ATACCAAGGTGATCGTGAGGTGGTTGATACTAAC | 0.533 | 0.588 | 0.258 | -0.212 | 0.48 | 1.61 | 0.979 | 0.166
16 | ACTATTAGTTGACACGAGGGCAACCGATAGGTTG | 1.76 | 1.56 | 1.34 | 0.816 | 1.22 | 3.07 | 0.699 | 1.07
17 | TTACCAAGGTGATCTGAGGTCGTTGATCCAACTC | 1.63 | 0.881 | 0.757 | 0.903 | 1.37 | 4.77 | 2.67 | 2.96
18 | GGAACGAGGGCCAGTTGATAGCAGAGTTTGATGG | 0.014 | -0.18 | 0.0481 | -0.0614 | 0.143 | -0.74 | -0.812 | -0.327
19 | ACAGACAGGTCATGAAGGTAACTCAGGCTATCAT | 3.05 | 4.63 | 4.19 | 1.69 | 4.56 | 3.12 | 0.575 | 1.23
20 | GGAACGAGGGCAAAGTCGATAGCATCTGTCGACG | 0.649 | 0.932 | 0.988 | 2.53 | 0.723 | 0.62 | -0.445 | 1.19
21 | ATCAAAAGGTCGACGAGGTGAGTATACACCGTTT | 3.3 | 4.4 | 4.08 | 1.52 | 4.69 | 3.9 | 1.05 | 0.947
22 | TGAACGAGGTTAAAGATCAGGGAACGTGGCGTCG | 0.576 | 2.39 | 1.35 | 0.835 | 3.89 | 2.04 | -0.132 | 0.34
23 | ATCGAAAGGTCGTGAGGTGAGCATACAGAAAGGC | 3.19 | 4.58 | 4.26 | 1.12 | 5.3 | 3.45 | 1.68 | 0.917
24 | GGAACGAGGGCATTAGAGTTGATAGCATGGCGAT | 0.848 | 1.11 | 1.65 | 2.84 | 0.695 | 2 | -0.303 | 2.49
25 | TCTTGTAGATCAAAGATTAAGAAAGCCGAAGCCT | -1.12 | 0.0193 | -0.33 | 0.517 | 0.241 | -0.201 | -0.962 | -0.417
26 | ACAGACTGGTGATGAAGGTAACTCAGGCTATCAT | -0.356 | -0.329 | 0.0364 | -0.417 | -0.393 | 0.478 | -0.264 | -0.921

Row | Sequence | PBM binding z-score [1] | PBM binding z-score [2] | PBM binding z-score [3] | PBM binding z-score [4] | PBM binding z-score [5] | PBM binding z-score [6] | PBM binding z-score [7] | PBM binding z-score [8]
27 | CCTTACGGGTCACGAGGTTATAGAACGACGAGCG | 4.13 | 6.4 | 5.59 | 1.18 | 7.41 | 3.8 | 1.14 | 2.22
28 | TCTAGTTGGTCACGGAGGTCACACAGGACGGGTA | 4.25 | 4.69 | 4.9 | 0.898 | 4.86 | 3.75 | 2.62 | 3.06
29 | ACAGACAGGTGAGTGAAGGTAACACAGCTGGACG | 0.48 | 0.416 | 0.789 | -0.436 | 0.647 | 1.87 | -0.183 | -0.21
30 | ATACCAAGGTGATCGTTAGGTCGTTGATACTAAC | 1.02 | 0.983 | 0.72 | 0.203 | 0.459 | 2.26 | 1.49 | 0.472
31 | TCGTATAGGTAATACAGGTGAAAGTCGGCATCTA | 0.603 | 0.62 | 0.295 | 1.08 | 0.949 | 1.15 | 0.259 | 0.57
32 | TCTGCTAGGTCAACGATGGTTAGCTAATCTGCTA | 2.99 | 3.97 | 5.29 | 1.1 | 2.75 | 2.9 | 0.466 | -0.391
33 | GCAGCCAGGTGAAACGCAGGTAACTCAGGGTGGC | -0.292 | 0.262 | -0.109 | -0.94 | 0.157 | 1.68 | -0.396 | -0.939
34 | CAAACTAGGTCACCGGAAGGTCAAAGTGCGCATG | 5.82 | 8.58 | 7.66 | 2.19 | 6.73 | 4.72 | 3.05 | 3.53
35 | TTACCTAGGTGAAAGGTCGTTGATGCACGCCTTG | 2.24 | 3.56 | 1.38 | 0.705 | 4.66 | 3.15 | 0.624 | 1.19
36 | GGACCAAGGTGAATAGGTCGTTGATGAGTAGGCG | 1.93 | 2.62 | 1.51 | -0.31 | 1.81 | 1.91 | 0.417 | 0.294
37 | AATACCGGGTCATCGTAGGCCAGAGTACGCACAG | 3.19 | 4.84 | 4.28 | 2.45 | 5.06 | 4.59 | 1.69 | 3.06
38 | CCTTACGGCTCAAGGTTATAGCACGGGTGGTACG | 0.426 | 0.285 | 0.278 | -0.298 | 0.615 | 1.05 | 0.716 | 0.469
39 | TTACCAAGGTGAGCTTAGGTCGTTGATCCAACTC | 1.27 | 0.36 | 0.732 | -0.17 | 0.352 | 3.88 | 0.952 | -0.0607
40 | CAGACAGGGTCAGCTAGGCCAGAGTAGGGACGGC | 3.06 | 4.3 | 4.64 | 1.59 | 4.42 | 3.01 | 0.505 | 0.912
41 | ACTTACGGGTCAACGAGGTTAGAGCACGCGTATA | 3.62 | 5.52 | 5.15 | 2.34 | 5.87 | 3.7 | 0.878 | 2.6
42 | CCAGACAGGTGAGAAGGTAACGCAGCCTCGATTA | 0.798 | 0.793 | 0.415 | 0.201 | 0.556 | 0.331 | 0.41 | -0.143
43 | TTACCAAGGTGAGCTGAGGTCGTCGATCCAACTC | 1.49 | 1.37 | 1.36 | -0.22 | 1.75 | 4.74 | 2.4 | 1.02
44 | GCTCGGAGGACAAGGTCAGAGTTTTGTCCGTAGA | 3.25 | 3.1 | 3.94 | 0.706 | 2.55 | 3.11 | 1.72 | 0.974
45 | TAGTCTAGGTCAGATCGGGCCAGTATACGCTATA | 2.21 | 2.72 | 3.51 | -0.14 | 1.39 | 4.26 | 0.664 | -0.0113
46 | TAGCCTAGGTCATTGGGCCGGTATAGTACGCATC | 2.86 | 3.58 | 4.08 | 0.933 | 2.62 | 2.67 | 0.961 | 1.35
47 | TCTAGCAGGCCAGGGGGTCACTCAAGAGGTACGG | 3.61 | 5.22 | 4.08 | 1.3 | 5.38 | 3.35 | 1.52 | 2.91
48 | AAAGACAGGTGATGAAGGTAACTCAGGCTATCAT | 0.516 | 0.231 | 0.563 | -0.304 | 0.572 | 1.23 | 0.466 | 0.111
49 | CATCCAAGGTCAATGCTAGGTCAGTGAAAGCATT | 4.85 | 7.59 | 6.9 | 3.53 | 5.4 | 4.39 | 2.95 | 3.16
50 | TAGCCTAGGTCAGATCGGGCCACTATACGCTATA | 2.48 | 2.78 | 3.37 | -0.221 | 1.48 | 4.72 | 0.493 | 0.0583
51 | GCTATTAGTTGAGAGGGCAACCGAATGATTCTCG | 1.14 | 0.913 | 1.01 | 0.884 | 0.882 | 0.555 | -0.117 | 0.435
52 | GCAGACAAGTGAAACGCAGGTAACTCAGGGTGGC | -1 | -0.267 | -0.436 | -0.633 | 0.115 | 0.682 | -0.967 | -0.593
